This is a sample that favours compounds with a hit; in the whole collection about 5.3% have one here.
Marburg entry inh: inhibitors of Marburg virus binding or cell entry | actives 1.8% (n = 300,000) | Potency, µM (doses to about 37.8 µM), for the others: at the top dose activity change, negative = inhibition, hits mostly inhibitors | Marburg virus pseudotyped entry inhibition, cell reporter | AID 540276; calls by dose curve; tested in HEK293 cells
Vaccinia mCherry: inhibitors of vaccinia virus infection (mCherry reporter signal). Vaccinia virus mCherry reporter infection, fluorescence. Potency, µM (series often up to 36.5 µM), for the others: top-dose activity change, negative = inhibition, most hits filed as inhibitors. actives 0.63% (n = 310,000); calls by dose curve; tested in A549 cells; also: nearly all actives have a fitted effect of over 35% in size
HCV inhibitor: inhibitors of hepatitis C virus infection; Huh7.5.1 HCVcc-Cre infection, luciferase reporter, 44 h; Potency, µM (series often up to 41.8 µM), for inactives: at the top dose activity change, negative = inhibition, actives largely listed as inhibitors; actives 3.4% (n = 340,000); AID 651820; active = well fitted inhibition curve with a large enough effect; inconclusive = small, poorly fitted or top-dose-only effect, or another doubt; inactive = no such curve, though single readings can be large or run the other way
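Whole-lifecycle infectious HCVcc-Cre system; cells 1,000/well, compound then virus (~0.5 moi) added 4 h after plating, 44 h culture. Luciferase read 15 sec following 15 min substrate incubation, room temp.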
FMDV inh: foot and mouth disease virus antiviral activity; actives 1.2% (n = 410,000); Potency, µM (doses to about 57.9 µM), for inactives: at the highest dose activity change, negative = inhibition, hits mostly inhibitors; FMDV antiviral cell-based qHTS; AID 1159524; calls by dose curve; tested in HEK293T cells; also: read-out not given here; nearly all actives have a fitted effect of over 45% in size
LASV entry inh: blocks Lassa virus binding to or entry into cells. Potency, µM (highest dose often 37.9 µM), without a hit: top-dose activity change, negative = inhibition, hits mostly inhibitors. actives 1.2% (n = 300,000). AID 540256. Lassa virus pseudotype entry inhibition, cell reporter; calls by dose curve; tested in HEK293 cells; also: nearly all actives have a fitted effect of over 50% in size
VACV Venus inh: inhibitors of vaccinia virus (Venus reporter). Vaccinia virus Venus reporter expression, fluorescence. actives 0.46% (n = 330,000). Potency, µM (top dose mostly 36.5 µM), for the others: top-dose activity change, negative = inhibition, actives largely listed as inhibitors; calls by dose curve; tested in A549 cells; also: nearly all actives have a fitted effect of over 30% in size
* = called active by the depositor; [ ] = dose if it differs, or a comment. % is scaled to controls: 0 for no effect and ±100 for the full control effect; potency is read from the fitted curve at half-maximal effect.

For O=C(c1cc(-c2ccccc2)on1)N1CCOc2ccc(CN3CCOCC3)cc2C1 the results were Vaccinia mCherry -14%, FMDV inh 3% and VACV Venus inh 0%.
For Cc1nc(C(F)(F)F)c(C(=O)N/N=C(\N)c2ccccn2)s1 the results were Marburg entry inh inconclusive, Vaccinia mCherry 2.5µM*, HCV inhibitor 13µM*, FMDV inh 3%, LASV entry inh inconclusive and VACV Venus inh inconclusive.
`CN(C)CCNS(=O)(=O)c1ccc(N2CCc3ccccc32)c([N+](=O)[O-])c1` gave Marburg entry inh inconclusive, Vaccinia mCherry inconclusive, HCV inhibitor 10µM*, FMDV inh -12%, LASV entry inh -4%[46.1 µM] and VACV Venus inh -10%.
C=CC[C@](C)(Nc1ccc(OC)cc1)C(=O)OCC was read as Marburg entry inh 7%[14.2 µM].
Screening COc1ccc(CC2SC(=Nc3ccc(F)cc3)NC2=O)cc1 (centres undefined) returned Marburg entry inh -13%[46.1 µM], Vaccinia mCherry inactive, HCV inhibitor 3%, FMDV inh 12%, LASV entry inh 4.5µM* and VACV Venus inh -1%.
CN(C1CCCCC1)S(=O)(=O)c1ccc(NC(=O)CCC(=O)O)cc1 was read as Marburg entry inh -21%, HCV inhibitor 24%, FMDV inh -2%, LASV entry inh 2% and VACV Venus inh -5%.
COCc1c(C(=O)N2CCC(N3CCCCC3)CC2)cnn1-c1ncc(C)c(-c2cccs2)n1 was read as Vaccinia mCherry -11%, FMDV inh -14% and VACV Venus inh 1%.
Cc1ccc(N2C(=O)c3ccccc3C2O)nc1 (centres undefined) was read as Marburg entry inh 2.1µM*, HCV inhibitor 5% and LASV entry inh 3.7µM*.
O=C(COc1ccc2c(-c3ccccc3)cc(=O)oc2c1)Nc1ccc(CCO)cc1 was read as HCV inhibitor 7.1µM* and FMDV inh inconclusive.
For CCn1c(CSCc2ccc(C)cc2)nnc1SCC(=O)N1CCN(c2ccccc2)CC1 the results were Marburg entry inh inconclusive, Vaccinia mCherry inconclusive, HCV inhibitor inconclusive, FMDV inh 22µM*, LASV entry inh -16% and VACV Venus inh inconclusive.
For O=C(COC(=O)/C=C/C(=O)OCC(=O)NC12CC3CC(CC(C3)C1)C2)NC12CC3CC(CC(C3)C1)C2 the results were Marburg entry inh 8.9µM*, Vaccinia mCherry -6%, HCV inhibitor 5%, FMDV inh inconclusive, LASV entry inh -21% and VACV Venus inh 3%.
Screening Cc1cccc(-n2ncc3c2CCCC3NC(=O)C2(C(N)=O)CC2)c1C (centres undefined) returned Marburg entry inh inconclusive, Vaccinia mCherry inconclusive, HCV inhibitor 1.6µM*, FMDV inh inconclusive, LASV entry inh inconclusive and VACV Venus inh -16%.
Screening O=[N+]([O-])c1nn(-c2ccc3c(c2)OCCO3)n(O)c1=Nc1ccccc1 returned Marburg entry inh 1.5µM*, Vaccinia mCherry -14%, HCV inhibitor inconclusive, FMDV inh 7.9µM*, LASV entry inh 7.1µM* and VACV Venus inh -10%.
COc1ccc(CN(C(=O)Cc2c[nH]c3ccccc23)C(C(=O)NC2CCCCC2)c2ccc(C)o2)cc1 (centres undefined) was read as Marburg entry inh 7.3µM*, HCV inhibitor inconclusive, FMDV inh 38% and LASV entry inh 7.3µM*.
For COc1ccc2c(c1)[C@H]1[C@H](CO2)[C@H](c2ccccc2)[C@]2(C)C(=O)Nc3ccc(C)cc3C(=O)N12 the results were Vaccinia mCherry -28%, HCV inhibitor 11µM*, FMDV inh -25% and VACV Venus inh inconclusive.
Cc1ccc(C)c(OCC(O)CN2CCN(CCN3C(=O)c4cccc5cccc(c45)C3=O)CC2)c1 (centres undefined) was read as Marburg entry inh inconclusive, Vaccinia mCherry inconclusive, HCV inhibitor inconclusive, FMDV inh 25µM*, LASV entry inh inconclusive and VACV Venus inh inconclusive.
For O=C(NC1CCN(Cc2ccc(Cl)cc2)CC1)c1cn(-c2ccccc2)nc1-c1cccnc1 the results were HCV inhibitor 11µM* and FMDV inh -14%.
COc1ccc(NC(=O)c2ccncc2)cc1S(=O)(=O)N1CCCCC1 was read as Vaccinia mCherry -17%, FMDV inh 3% and VACV Venus inh -12%.
Screening COC(=O)C1=CN(CCOC23CC4CC(CC(C4)C2)C3)C=C(C(=O)OC)C1c1ccsc1 returned Marburg entry inh inconclusive, Vaccinia mCherry -20%, HCV inhibitor 32µM*, FMDV inh -22%, LASV entry inh inconclusive and VACV Venus inh inconclusive.
Screening Cc1ccc2c(c1)CCCN2C(=O)c1cnn2c1NC(=C1CC1)C=C2C(F)F returned Vaccinia mCherry -30% and VACV Venus inh inconclusive.
Screening CC(=O)c1cc2c(cc1NS(=O)(=O)c1ccccc1)OCO2 returned Marburg entry inh -9%, HCV inhibitor -10%, FMDV inh 14% and LASV entry inh 17%.
`Cc1ccc(-n2nc(C(=O)N3CCC(C)CC3)c(=O)n(C)c2=O)cc1` gave Vaccinia mCherry -15%, FMDV inh -11%, LASV entry inh 12%[46.1 µM] and VACV Venus inh -6%.
For CN(CCc1ccccc1)C(=O)c1cccc(NC(=O)Cc2cccc(NC(=O)C3CCCN(S(=O)(=O)c4cccc([N+](=O)[O-])c4)C3)c2)c1 (centres undefined) the results were Vaccinia mCherry inconclusive, HCV inhibitor 10µM*, FMDV inh inconclusive and VACV Venus inh -19%.
For Cc1ccc([N+](=O)[O-])cc1N=Nc1c(C)[nH]n(C(N)=S)c1=O the results were HCV inhibitor 11% and FMDV inh 8%.
For CCCCCNC(=O)c1cccc(S(=O)(=O)N2CC3(C)CC2CC(C)(C)C3)c1 (centres undefined) the results were Marburg entry inh inconclusive, Vaccinia mCherry inconclusive, HCV inhibitor inconclusive, FMDV inh 8%, LASV entry inh 13µM* and VACV Venus inh inconclusive.
`O=C(NCc1ccc(F)cc1)c1cccc(N2CCCS2(=O)=O)c1` gave Vaccinia mCherry -12%, FMDV inh -24%, LASV entry inh -6%[46.1 µM] and VACV Venus inh -6%.
O=C1/C(=N\S(=O)(=O)c2cccs2)C([n+]2cccc(Cc3ccccc3)c2)=C([O-])c2ccccc21 was read as Marburg entry inh 2.8µM*, Vaccinia mCherry inconclusive, HCV inhibitor -77%, FMDV inh inconclusive, LASV entry inh inconclusive and VACV Venus inh -27%.
`NNc1nc(-c2ccccc2Cl)nc2ccccc12` gave HCV inhibitor 0% and FMDV inh 19%.
`CCO[C@H]1OC(C(=O)N2CCOCC2)=C[C@@H](c2coc3ccccc3c2=O)[C@@H]1CCCO` gave Vaccinia mCherry inactive, HCV inhibitor 35µM*, FMDV inh -19% and VACV Venus inh 2%.

Screens as filed in PubChem.
